The full list was thinned out, with hits kept by preference.
nsP2pro inh = blocks chikungunya virus nsP2 protease peptide cleavage. FRET peptide cleavage, nsP2pro, fluorescence 1 h. Potency, µM (highest dose often 24.9 µM), for inactives: at the highest dose activity change, negative = inhibition, usual class: inhibitors. 31,000 compounds, 1.1% hits. AID 1964107; also: nearly all actives have a fitted effect of over 60% in size
Target sequence (Q8JUX6 whole entry, looked up): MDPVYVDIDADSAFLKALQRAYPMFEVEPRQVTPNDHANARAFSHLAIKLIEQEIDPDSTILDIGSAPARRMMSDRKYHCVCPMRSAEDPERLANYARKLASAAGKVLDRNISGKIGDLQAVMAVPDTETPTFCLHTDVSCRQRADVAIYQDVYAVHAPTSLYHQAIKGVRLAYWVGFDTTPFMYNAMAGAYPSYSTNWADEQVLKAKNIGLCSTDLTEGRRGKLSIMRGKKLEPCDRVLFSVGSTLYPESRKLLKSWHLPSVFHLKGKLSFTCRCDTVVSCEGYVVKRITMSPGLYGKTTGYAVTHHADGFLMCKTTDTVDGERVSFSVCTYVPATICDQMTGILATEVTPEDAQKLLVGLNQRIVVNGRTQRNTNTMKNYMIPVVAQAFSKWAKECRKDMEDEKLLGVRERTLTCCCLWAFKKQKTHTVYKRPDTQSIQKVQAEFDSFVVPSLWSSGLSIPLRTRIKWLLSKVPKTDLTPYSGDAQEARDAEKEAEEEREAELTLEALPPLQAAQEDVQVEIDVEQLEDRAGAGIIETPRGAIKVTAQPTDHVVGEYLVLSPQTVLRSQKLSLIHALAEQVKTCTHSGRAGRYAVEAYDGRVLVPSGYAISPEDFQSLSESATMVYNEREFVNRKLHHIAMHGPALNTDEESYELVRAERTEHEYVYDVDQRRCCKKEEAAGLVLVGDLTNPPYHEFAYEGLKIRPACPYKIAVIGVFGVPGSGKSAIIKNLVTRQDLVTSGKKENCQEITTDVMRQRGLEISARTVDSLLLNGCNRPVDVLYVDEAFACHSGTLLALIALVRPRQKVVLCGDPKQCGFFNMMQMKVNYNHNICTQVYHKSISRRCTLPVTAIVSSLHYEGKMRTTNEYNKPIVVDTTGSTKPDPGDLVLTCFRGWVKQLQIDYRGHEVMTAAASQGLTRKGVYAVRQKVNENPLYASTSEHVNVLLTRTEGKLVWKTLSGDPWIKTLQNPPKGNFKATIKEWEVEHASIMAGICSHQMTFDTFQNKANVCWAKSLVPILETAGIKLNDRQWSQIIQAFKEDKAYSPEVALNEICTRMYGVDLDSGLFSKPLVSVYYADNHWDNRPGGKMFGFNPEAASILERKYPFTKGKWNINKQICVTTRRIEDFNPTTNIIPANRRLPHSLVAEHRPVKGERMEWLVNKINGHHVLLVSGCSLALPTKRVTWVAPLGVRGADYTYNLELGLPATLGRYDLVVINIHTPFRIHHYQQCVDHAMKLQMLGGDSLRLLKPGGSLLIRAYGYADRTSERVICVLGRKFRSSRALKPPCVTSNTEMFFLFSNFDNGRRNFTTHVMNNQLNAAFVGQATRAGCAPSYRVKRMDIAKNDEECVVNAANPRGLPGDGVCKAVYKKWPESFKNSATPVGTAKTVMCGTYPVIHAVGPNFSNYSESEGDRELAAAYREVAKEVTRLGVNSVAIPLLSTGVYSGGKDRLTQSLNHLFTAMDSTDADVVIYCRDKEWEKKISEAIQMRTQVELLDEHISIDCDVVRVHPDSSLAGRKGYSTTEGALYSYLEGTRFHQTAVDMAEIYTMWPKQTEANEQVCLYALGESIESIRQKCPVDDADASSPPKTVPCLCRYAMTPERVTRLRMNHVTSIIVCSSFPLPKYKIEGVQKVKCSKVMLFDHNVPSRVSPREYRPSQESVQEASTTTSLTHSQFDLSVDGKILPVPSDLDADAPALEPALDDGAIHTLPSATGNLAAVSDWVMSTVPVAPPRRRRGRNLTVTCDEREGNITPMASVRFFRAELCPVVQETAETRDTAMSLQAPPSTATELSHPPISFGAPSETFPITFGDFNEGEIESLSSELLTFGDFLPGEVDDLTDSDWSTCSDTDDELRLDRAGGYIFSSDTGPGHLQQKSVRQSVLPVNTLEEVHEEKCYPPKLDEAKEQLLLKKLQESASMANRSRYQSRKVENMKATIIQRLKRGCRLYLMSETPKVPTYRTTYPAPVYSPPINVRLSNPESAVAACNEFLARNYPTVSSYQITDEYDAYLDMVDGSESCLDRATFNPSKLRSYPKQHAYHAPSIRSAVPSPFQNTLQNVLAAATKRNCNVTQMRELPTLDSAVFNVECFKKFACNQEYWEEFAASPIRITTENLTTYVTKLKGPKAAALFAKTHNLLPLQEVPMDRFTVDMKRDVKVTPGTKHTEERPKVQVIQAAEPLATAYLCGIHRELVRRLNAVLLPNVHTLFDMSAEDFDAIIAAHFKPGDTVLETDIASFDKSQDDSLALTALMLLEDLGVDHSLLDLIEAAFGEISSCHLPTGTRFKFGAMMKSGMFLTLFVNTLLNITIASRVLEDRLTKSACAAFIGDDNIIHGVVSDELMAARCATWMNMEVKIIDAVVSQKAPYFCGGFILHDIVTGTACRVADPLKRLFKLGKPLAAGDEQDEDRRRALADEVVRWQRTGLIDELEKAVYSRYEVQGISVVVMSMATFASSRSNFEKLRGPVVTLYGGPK
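Enzyme 150 nM, substrate 2.5 uM (both final); Tris-HCl 10 mM pH 8.0 + 0.01% Tween 20; cpd up to 25 uM, 7 pts; 15 min preinc., 1 h RT; fluorescence ex 525/em 598.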
CHIKV nsP2 cell = secondary cell-based test for CHIKV nsP2 protease inhibitors; Potency, µM (series often up to 51.1 µM), inactives show at the highest dose activity change, negative = inhibition, usual class: inhibitors; shares compounds with nsP2pro inh; cell-based CHIKV nsP2 protease reporter assay; 450 compounds, 10% hits; also: nearly all actives have a fitted effect of over 70% in size
CHIKV NSP2 FL = full-length CHIKV NSP2 protease inhibition, selectivity; Potency, µM (titrated, usually from 50.7 µM), for the others: at the highest dose activity change, negative = inhibition, usual class: inhibitors; shares compounds with nsP2pro inh; Full-length CHIKV NSP2 protease enzymatic counterscreen; 410 compounds, 39% hits; also: nearly all actives have a fitted effect of over 65% in size
Furin counterscr = inhibits human furin in a CHIKV nsP2 protease selectivity counterscreen | 410 compounds, 6% hits | Potency, µM (highest dose often 50.6 µM), for the others: at the highest dose activity change, negative = inhibition, actives largely listed as inhibitors | Recombinant human furin enzymatic counterscreen, fluorogenic substrate | shares compounds with nsP2pro inh
nsP2 NS23 pep = nsP2pro inhibition on native NS2/3 peptide substrate. shares compounds with nsP2pro inh. Purified CHIKV nsP2 protease, endogenous NS2/3 peptide cleavage. Potency, µM (top dose mostly 51 µM), without a hit: top-dose activity change, negative = inhibition, hits mostly inhibitors. 410 compounds, 34% hits. AID 1964103; also: nearly all actives have a fitted effect of over 55% in size
Papain cs = selectivity counter-screen for CHIKV nsP2 protease inhibitors: papain | shares compounds with nsP2pro inh | purified papain protease activity, enzymatic inhibition | Potency, µM (doses to about 51 µM), for the others: at the highest dose activity change, negative = inhibition, hits mostly inhibitors | 410 compounds, 5% hits | AID 1964104
nsP2pro confirm = confirmation of CHIKV nsP2 protease inhibitors | CHIKV nsP2 protease enzymatic activity, qHTS | Potency, µM (series often up to 25.5 µM), without a hit: at the highest dose activity change, negative = inhibition, usual class: inhibitors | 410 compounds, 43% hits | shares compounds with nsP2pro inh; also: nearly all actives have a fitted effect of over 75% in size
HCV NS3 counter = selectivity counter-screen for CHIKV nsP2 protease inhibitors: HCV NS3/4A. shares compounds with nsP2pro inh. HCV NS3/4A protease biochemical counterscreen. Potency, µM (highest dose often 50.9 µM), usual class: inhibitors. 410 compounds, 20% hits. AID 1964106; also: nearly all actives have a fitted effect of over 55% in size
Active calls of the source: *; i = inactive; ? = inconclusive; ! = a repeat was not active; [ ] = another dose, or the depositor's remark. Calls follow the shape of the full dose curve. % is scaled to controls: 0 for no effect and ±100 for the full control effect; potency is read from the fitted curve at half-maximal effect.

SMILES | nsP2pro inh | others
CCCNC(=O)[C@H]1O[C@@H]1C(=O)N[C@H](C(=O)N1CCC[C@@H]1C(=O)O)[C@@H](C)CC | -18%
CCc1ccc(NS(=O)(=O)c2ccc3[nH]c4c(c3c2)CCCCCC4)cc1 | -19%
CC1(C)SCCN(S(=O)(=O)c2ccc(Oc3ccncc3)cc2)[C@H]1C(=O)NO | 0%
COc1ccc(NC(=O)CNS(=O)(=O)c2cccs2)c(OC)c1 | -16%
O=C(NCCCNC(=O)c1ccc[nH]c1=O)c1cc(-c2ccccc2)on1 | 1%
CC(=O)NCCc1c[nH]c2ccccc12 | 4%[39.2 µM]
Cc1c(C(=O)OC2CCCCC2)[nH]c2c1C(=O)CC(c1ccccc1Cl)C2 (stereo not drawn) | -15%
OCCc1ccc(O[C@@H]2O[C@H](CO)[C@@H](O)[C@H](O)[C@H]2O)cc1 | -6%
CCOC(=O)c1ccc(-n2cnc3cc(C(=O)N4CCCCC4)ccc32)cc1 | i
CCOc1ccc(CCNC(=O)c2cc3ncccc3n2Cc2cccc(C)n2)cc1OCC | i
Oc1ccc(CCNCCCCCCNCCc2ccccc2)cc1O | -13%
O=C1COCC2(CN(c3ccc(C(F)(F)F)cn3)C2)CN1c1ccc(F)cc1 | -11%[39.2 µM]
Cc1nc(C)c(C(=O)N2CCCC(COc3ccccc3C(=O)N3CCCC3)C2)s1 (stereo not drawn) | -1%
O=C1NC(=O)C(c2cn3c4c(cccc24)CCC3)C1c1c[nH]c2ccccc12 (stereo not drawn) | 10%
CC(C)c1ccc(CN2CCCC3(CCN(S(C)(=O)=O)C3)C2=O)cc1 (stereo not drawn) | 5%
O=C(Nc1ccc([S+](=O)([O-])Nc2nccs2)cc1)C1CCNCC1 | -5%
CCOC(=O)c1ccc(-c2ccc3ncnc(NCc4ccc(C)o4)c3c2)o1 | -3%
Cc1cccc(-n2cnc3cc(C(=O)N4CCCC(c5ccccc5)C4)ccc32)c1 (stereo not drawn) | 1%
O=C(Nc1cnn2ccc(N3CCC[C@@H]3c3cc(F)ccc3F)nc12)N1CC[C@H](O)C1 | -8%
CC(=O)O[C@H]1C[C@@H](O)C(C)(C)C2C[C@@H](OC(C)=O)[C@@]3(C)C4=CCC(C(CO)CC(O)C5OC5(C)C)[C@]4(C)CCC3[C@]21C (stereo partly drawn) | 17%[10 µM]
C/C=C/C=C/C(=O)OC1CC/C=C/C(O)C(O)C(CCC)OC1=O (stereo not drawn) | ? | CHIKV nsP2 cell=-1%[33.5 µM];CHIKV NSP2 FL=-2%[33.5 µM];Furin counterscr=-3%[33.5 µM];nsP2 NS23 pep=-5%[33.5 µM];Papain cs=?;nsP2pro confirm=-20%[16.7 µM];HCV NS3 counter=i
CC(=O)N[C@H]1[C@H](O[C@H]2CC[C@@]3(C)C(CC[C@]4(C)C3CC=C3C5CC(C)(C)CC[C@]5(C(=O)O)[C@H](O)C[C@]34C)C2(C)C)O[C@H](CO[C@@H]2OC[C@H](O)[C@H](O)[C@H]2O[C@@H]2OC[C@@H](O)[C@H](O)[C@H]2O)[C@@H](O)[C@@H]1O (stereo partly drawn) | 0%[5.1 µM]
Cc1cnc(-c2ccccc2C(C)C)nc1N(C)Cc1ccc(-c2cccnc2)cc1 | i
C/C=C(\C)C(=O)OC1C2(O)CC3=C4CC(=O)OC(c5ccoc5)C4(C)CCC3C(C)(C2=O)C(C(OC(C)=O)C(=O)OC)C1(C)C (stereo not drawn) | -16%[10 µM]
O=C(Nc1cccc(Nc2cc(Nc3cccc(C(F)(F)F)c3)ncn2)c1)C1CC1 | 40%
SMILES | nsP2pro inh | others
O=C1Nc2ccccc2CC12CCN(Cc1cccnc1)C2 (stereo not drawn) | -7%[39.2 µM]
CC(=O)N1CCN(c2ccc(NCc3ccc(-c4ccc(Br)cc4)o3)cc2)CC1 | i
Cc1[nH]c2ccc(F)cc2c1-c1nc2c3cccnc3c3ncccc3c2[nH]1 | i
CC(C)N1C[C@@H]2OCC(=O)N(Cc3ccccc3)[C@@H]2C1 | -19%[39.2 µM]
CC(OC(=O)NCC1(CC(=O)O)CCCCC1)OC(=O)C(C)C (stereo not drawn) | -15%
Cc1csc(NC(=O)c2ccc(COc3cccc(Cl)c3)o2)n1 | 0%
O=C(NCCCCc1ccccc1)C1CCN(c2nc(-c3ccc(Br)cc3)cs2)CC1 | i
Cc1cccc(NC(=O)N[C@H]2CN(C)c3ccccc3C(c3ccccc3)=N2)c1 | ? | CHIKV nsP2 cell=40%;CHIKV NSP2 FL=?;Furin counterscr=-9%;nsP2 NS23 pep=?;Papain cs=-10%;nsP2pro confirm=?;HCV NS3 counter=i
O=C(O)CC1CCC(c2ccc(-c3ccc4nc(C(=O)NCc5ccc(OC(F)(F)F)cc5)cn4c3)cc2)CC1 (stereo not drawn) | -8%
CCn1cc(-c2ccncc2)cc1C(=O)NCc1ccc(OC(C)C)cc1 | i
Cc1ccc(S(=O)(=O)c2ncccc2[N+](=O)[O-])cc1 | ? | CHIKV nsP2 cell=3.7µM*;CHIKV NSP2 FL=?;Furin counterscr=-6%;nsP2 NS23 pep=9.2µM*;Papain cs=-6%;nsP2pro confirm=8µM*;HCV NS3 counter=i
COc1cccc(CNc2ccc(S(=O)(=O)Nc3ccccn3)cc2)c1O | i
N[C@H](CO)C(=O)O | -26%
COc1ccc(C(OC2OC(CO)C(O)C(O)C2O)C(C)O)cc1 (stereo not drawn) | 21%
